Laboratory results published in PubChem BioAssay AID687014 (The Scripps Research Institute Molecular Screening Center, 2013).
The whole screen tested about 370,000 compounds, of which about 6,800 (1.8%) were called active. The list comes from a sample in which actives are over-represented; it also holds similar structures and randomly drawn compounds. Unmarked numbers belong to inactive results.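 Rule for the calls: active = activation above a cutoff set at the mean of all screened compounds plus 3 SD (cut at about 10% in these data); inactive = the rest.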

Each compound was assayed on Nuclear hormone receptor DAF-12 (Heterodera glycines), GAL4 fusion (assay: H. glycines DAF-12 receptor agonists, primary screen, cell-based, luminescence, HEK293, GAL4 fusion, UAS-luciferase (AID 687014;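 note: 0% = DMSO wells and 100% = sodium butyrate wells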)). Conditions: HEK293 GAL4-hgDAF12 UAS-luciferase reporter, agonist luminescence; at 6.8 µM; stronger effect = higher value; normalized to butyrate control.

Row | Compound | activation
1 | COc1ccc(/C=C2\CC3(OC(C)=O)CCCN2C3)cc1 (configuration not stated) | -5.68%
2 | COc1ccc(C(=O)OCCN2CCN(C3CN(Cc4cn(Cc5ccccc5F)nn4)S(=O)(=O)C3)CC2)cc1OC (configuration not stated) | -1.46%
3 | C=CCOc1c2ccc(C(=O)N(CC)c3ccc(OC)cc3)cc2nn1C | -1.06%
4 | Cc1ccc(OCCOc2cccc(/C=N/NC(N)=O)c2)cc1 | 5.18%
5 | Clc1ccc(Nc2nc(-c3cccs3)cs2)nc1 | 19.5% (active)
6 | CC(C)C(C#CC1CC1)N(Cc1ccc2c(c1)OCO2)C(N)=NC(=O)/C=C/c1cccc(C(F)(F)F)c1 (configuration not stated) | 0.47%
7 | COc1ccc(C(=O)NCCSc2ccccc2C)cc1 | 12.8% (active)
8 | COc1cccc(CNC(=O)Cn2c(=O)oc3cc(S(=O)(=O)N4CCCCC4)ccc32)c1 | -2.85%
9 | c1ccc2[nH]c(-c3nc4ccccc4[nH]3)nc2c1 | 11.8% (active)
10 | CCC(=O)Nc1ccc2nn(-c3ccc(F)cc3)nc2c1 | 12.1% (active)
11 | Cn1c(-c2ccco2)nc2cc3ccccc3cc21 | 19.3% (active)
12 | CN(C)C(=O)N1CCN(C(=O)[C@@H](Cc2ccccc2)NC(=O)[C@H]2O[C@@H](n3ccc(N)nc3=O)[C@H](O)[C@@H]2O)CC1 | 1.19%
13 | NC(=O)c1ncn([C@@H]2O[C@H](C(=O)O)[C@@H](O)[C@H]2O)n1 | 1.3%
14 | O=C1CN(C(=O)c2ccccc2F)C(c2ccc(F)cc2)c2cc(F)ccc2N1 (configuration not stated) | -3.72%
15 | COC(=O)c1ccccc1-n1cc(COC(=O)NCCc2ccccc2)nn1 | 0.71%
16 | OC(CCl)CCl | 2.07%
17 | COc1ccc(N(CC(=O)NCc2ccc(F)cc2)C(=O)CCC(=O)Nc2nccs2)cc1 | 1.39%
18 | CCN(CC)S(=O)(=O)c1cccc(NC(=O)c2ccc(S(=O)(=O)N3CCCC3)cc2)c1 | -4.53%
19 | CCOC(=O)C1CCCN(C(=O)c2cc(-c3cccs3)oc2C)CC1 (configuration not stated) | -2.05%

Row | Compound | activation
20 | CCOC(=O)c1ccc(NC2Nc3cc(C)nn3S2)cc1 (configuration not stated) | 2.62%
21 | COc1ccc(-c2c(NC(=O)c3ccco3)oc3ccc(Cl)cc3c2=O)cc1 | 0.05%
22 | CCOC(=O)N1CCN(c2cc(C)c([N+](=O)[O-])cc2F)CC1 | 4.66%
23 | COc1ccc2c(C(C)c3ccc(N)cc3)cn(C)c2c1 (configuration not stated) | 0.29%
24 | CC(C)(C)OC(=O)NCCc1ccccc1/C=C/S(=O)(=O)NCc1ccc(F)cc1 | 0.52%
25 | COc1cccc(CNC(=O)[C@H]2CCCN2C(=O)[C@H]2CCCN2C(=O)c2cc(F)cc(F)c2)c1 | 0.08%
26 | CCS(=O)(=O)c1ccc2oc(SCC(=O)N3c4ccccc4CC3C)nc2c1 (configuration not stated) | -2.27%
27 | O=C(Cn1nnc(-c2ccccc2)n1)NC(=O)NC1CCCC1 | 4.87%
28 | Cc1ccnc(NC(=O)CCNS(=O)(=O)c2ccc(C)c(C)c2)c1 | 17.1% (active)
29 | CC(=NNC(N)=O)c1ccc(Cl)c(-n2cccc2)c1 | 1.64%
30 | C=CCc1c(C)nc2cc(-c3ccccc3)[nH]n2c1=O | 11.2% (active)
31 | COCC(=O)N[C@@H]1C[C@@H]2O[C@@H](CO)CC[C@@H]2O[C@@H]1CCc1ccc(-c2ccccc2)cc1 | 2.02%
32 | Nc1ccc2c(c1)C(O)c1ccc(Cl)cc1-2 (configuration not stated) | 2.17%
33 | CCn1c2ccccc2c2cc(CC(N)=O)ccc21 | -1.01%
34 | Cc1ccc(C(=O)C(=S)N2CCOCC2)cc1 | 3.06%
35 | O=C(NNC(=S)NC1CCCCC1)c1ccccc1Cl | -1.15%
36 | Brc1ccc(-c2noc(-c3ccccc3)n2)o1 | 15.9% (active)
37 | CCc1cc(C(=O)Nc2nnc(C3CC3)s2)sc1C | 1.89%
38 | Cc1ccc(C2=CCN(C)C(=O)N2c2ccc(Cl)cc2)cc1 | 7.34%

Row | Compound | activation
39 | O=C(C1CCCN1S(=O)(=O)c1ccccc1)N1CCc2ccccc2C1 (configuration not stated) | -1.43%
40 | Cn1c(=NC(=O)c2ccco2)sc2cccc(F)c21 | 20.1% (active)
41 | O=C(CSc1nc2ccccc2n1Cc1ccccc1)NNC(=S)Nc1ccccc1 | -0.74%
42 | COc1ccccc1-c1ccc([C@@H]2C[C@H]3[C@H](CON3C)CN2S(=O)(=O)c2cc(Cl)cc(Cl)c2)cc1 | 4.17%
43 | Cc1ccc2nc(-c3ccc(CN4CCC(n5cc(-c6ccccc6)[nH]c5=O)CC4)cc3)c(-c3ccccc3)nc2c1 | 0.94%
44 | Nc1ncnc2c1ncn2[C@@H]1O[C@H](C(=O)N[C@@H](CCc2ccccc2)C(=O)NCC(=O)N2CCOCC2)[C@@H](O)[C@H]1O | 1.87%
45 | CC(=O)c1ccc(OC(=O)N2CCOCC2)cc1 | 1.11%
46 | O=C(CSc1nnc(COc2ccccc2)n1Cc1ccco1)c1ccc2ccccc2c1 | -0.51%
47 | Cc1cccc(N2CCN(C(=O)c3cccc(N4C(=O)C5C6C=CC(C6)C5C4=O)c3)CC2)c1C (configuration not stated) | -1.08%
48 | O=S(=O)(NCCc1csc(-c2ccccc2)n1)c1cccnc1 | -0.11%
49 | COc1ccc2[nH]c(=O)c(CN(CC3CCCO3)C(=O)Nc3ccccc3)cc2c1 (configuration not stated) | -1.35%
50 | O=C(OC12CCCN(C1)/C(=C/c1ccccc1)C2)c1ccco1 (configuration not stated) | -2.49%
51 | CCCCn1nc(C(=O)N2CCc3ccccc32)c2ccccc2c1=O | -0.16%
52 | Cc1nc2cc(NCc3cccs3)ccc2n1C | 8.48%
53 | N#Cc1ccccc1OC[C@@H](O)CN1CCC(C(O)(c2ccccc2)c2ccccc2)CC1 | -4.54%
54 | CCN(CC(=O)Nc1ccc(C)c(S(=O)(=O)N(C)C)c1)Cc1ccccc1 | 2.76%
55 | O=C(Nc1ccon1)c1sc2ccccc2c1Cl | 11.2% (active)
56 | CCCNC(=O)Nc1ccc2c(c1)C(=O)N(C)[C@H]1CC[C@H](CC(=O)NCC3CCCCC3)O[C@@H]1CO2 | 2.46%
57 | Cc1ccc(NC(=O)c2ccc(Cl)nc2)cc1S(=O)(=O)N1CCOCC1 | 3.09%
